This is an account of results in PubChem BioAssay (EPA / NIEHS).

Results filed as inconclusive are left out. Some structures have more than one record in an assay (separate samples or runs), and their calls can disagree. Active and inactive are the calls of the source. Rule for the calls, unless noted: active = hit-call score of the fitted dose curve at least 0.9, where 1 is the maximum; inactive = score below 0.9.

The first assay is described as follows: Tanguay_ZF_120hpf_TR_legacy: (Legacy) Oregon State University Tanguay Lab 120 Hour Post-fertilization zebrafish Assay for Touch Response (AID 2283667; active = hit-call score of the fitted dose curve at least 0.9, where 1 is the maximum). A digest of the protocol:
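Binary touch-response call at 120 hpf, analysed as gain of signal versus DMSO baseline. Wild-type 5D larvae, static exposure at 28C, 0.64% DMSO final; 5uM trimethyltin chloride as positive control.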
With `C[C@]12CCC(=O)C[C@@H]1CC[C@@H]1[C@@H]2CC[C@]2(C)[C@@H](O)CC[C@@H]12`, the outcome was inactive.

`C=CC(=O)OCCCCCC(C)C`: the result was inactive. What is called AC50 is the concentration at which the activity in the assay is half-maximal. As to `CCC(=O)C(CC(C)N(C)C)(c1ccccc1)c1ccccc1` (stereo unspecified), the AC50 is 39 µM (active). On to `COc1cc(-c2ccc(N)c(OC)c2)ccc1N`, for which the compound was called inactive.

For `O=C1C2(Cl)C3(Cl)C4(Cl)C(Cl)(Cl)C5(Cl)C3(Cl)C1(Cl)C5(Cl)C24Cl` (stereo unspecified), the AC50 is 34.8 µM (active). Consider `O=c1[nH]c(=O)[nH]c(=O)[nH]1`, for which the call was inactive. Take `CCN1CCC2(CC1)COc1cc3c(cc12)N(C(=O)c1ccc(-c2ccc(-c4nnc(C)o4)cc2C)cc1)CC3`: the compound was classed as inactive. In the case of `O=C(O)C(F)(F)C(F)(F)C(F)(F)C(F)(F)C(F)(F)C(F)(F)F`, the result was inactive. On to `CN(C)N=O`, for which the compound was called inactive.

A short description of another assay: STM_H9_OrnithineISnorm_perc: Stemina devTOX quickPredict H9 human embryonic stem cell (hESC)-based Assay for Ornithine (ORN) Metabolite Biomarker, Normalized (AID 2283712).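 Note: ornithine released into spent medium during last day measured by mass spectrometry.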 A digest of the protocol: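 Ornithine secreted by H9 hESCs after 72h compound treatment (daily media/compound renewal) was quantified in final-day media by UPLC-HRMS. Values are isotope-standard-normalized, expressed relative to 0.1% DMSO, fitted in positive direction.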
As for `C[C@@H]1C[C@@H]([C@H](O)CC2CC(=O)NC(=O)C2)C(=O)[C@@H](C)C1`, the half-maximal activity concentration (AC50) was 4.59 µM (active). On the same count and under the same terms, to `CCN1CCC2(CC1)COc1cc3c(cc12)N(C(=O)c1ccc(-c2ccc(-c4nnc(C)o4)cc2C)cc1)CC3` belongs 8.53 µM (active). Take `O=[N+]([O-])c1ccc(O)c([N+](=O)[O-])c1`: the result was inactive.

Regarding `ClCC(Cl)CCl`, the outcome was inactive.

A short description of a further assay: STM_H9_CystineISnorm_perc: Stemina devTOX quickPredict H9 human embryonic stem cell (hESC)-based Assay for Cystine (CYSS) Metabolite Biomarker, Normalized (AID 2283713). The method in brief: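 Cells are held undifferentiated and treated for 72h, receiving fresh medium with compound every 24h. Cystine secreted during the final day is quantified by UPLC-HRMS against a labeled spike-in, then expressed relative to the DMSO vehicle median.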
Regarding `C[C@@H]1C[C@@H]([C@H](O)CC2CC(=O)NC(=O)C2)C(=O)[C@@H](C)C1`, the AC50 was 0.92 µM (active). For `CCN1CCC2(CC1)COc1cc3c(cc12)N(C(=O)c1ccc(-c2ccc(-c4nnc(C)o4)cc2C)cc1)CC3`, the AC50 is 3.56 µM (active). Consider `O=[N+]([O-])c1ccc(O)c([N+](=O)[O-])c1`, for which the half-maximal activity concentration (AC50) is 31.1 µM (active). As for `ClCC(Cl)CCl`, the result was inactive.

The next assay in a line: STM_H9_OrnCyssISnorm_ratio: Stemina devTOX quickPredict H9 human embryonic stem cell (hESC)-based Assay for Ornithine (ORN):Cystine (CYSS) Ratio (AID 2283714; active = hit-call score of the fitted dose curve at least 0.9, where 1 is the maximum). A digest of the protocol:
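UPLC-HRMS of spent media: ORN/CYSS ratio of internal-standard-normalized percentages, DMSO (0.1%) baseline. Pluripotent H9 hESCs, 72h exposure, daily re-dosing with fresh media; last 24h media collected.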
Consider `C[C@@H]1C[C@@H]([C@H](O)CC2CC(=O)NC(=O)C2)C(=O)[C@@H](C)C1`, for which the AC50 was 2.9 µM (active). The same measure, in the same setting: to `CCN1CCC2(CC1)COc1cc3c(cc12)N(C(=O)c1ccc(-c2ccc(-c4nnc(C)o4)cc2C)cc1)CC3` belongs 7.61 µM (active). Consider `O=[N+]([O-])c1ccc(O)c([N+](=O)[O-])c1`, for which the result was inactive. On to `ClCC(Cl)CCl`, for which the result was inactive.

The nature of a further assay: CEETOX_H295R_MTT_cell_viability: Viability Assessment in the CeeTox HT-H295R MTT Assay (AID 2283718).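 For AC50: curve fitted both ways so AC50 may mark viability loss or gain.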 The method in brief:
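Human H295R adrenal cells, prestimulated 48 h with 10 uM forskolin, were exposed 48 h to chemicals in 0.1% DMSO. Viability was measured in the same wells by MTT (0.5 mg/ml, 4 h, 37 C), absorbance 570/650 nm, as percent of controls.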
For `O=C(Cc1ccccc1)c1ccccc1`, the call was inactive.

As for `Cn1sc(Cl)cc1=O`, the compound was called inactive. With `C[C@]12CCC(=O)C[C@@H]1CC[C@@H]1[C@@H]2CC[C@]2(C)[C@@H](O)CC[C@@H]12`, the result was inactive. On to `Oc1ccc(-c2ccccc2)cc1`, for which the compound was classed as inactive. On to `CN(CCCC(=O)c1cccnc1)N=O`, for which the call was inactive. With `O=C(OC1CCCCC1)c1ccccc1C(=O)OC1CCCCC1`, the AC50 is 28.6 µM (active). Consider `CCC1(c2ccc(N)cc2)CCC(=O)NC1=O` (stereo unspecified), for which the compound was classed as inactive.

As to `C[C@@H]1C[C@@H]([C@H](O)CC2CC(=O)NC(=O)C2)C(=O)[C@@H](C)C1`, the call was inactive. Turning to `C=CC(=O)N(C)C`, the compound was classed as inactive. As to `COc1cc(-c2ccc(N)c(OC)c2)ccc1N`, the outcome was inactive. For the compound `C(=NC1CCCCC1)=NC1CCCCC1`, the compound was called inactive. Consider `Nc1ccc(-c2ccc(N)c(Cl)c2)cc1Cl`, for which the compound was classed as inactive. Take `Fc1ccc(C2(Cn3cncn3)OC2c2ccccc2Cl)cc1` (stereo unspecified): the compound was classed as inactive. Take `ClC(Cl)=C(Cl)C(Cl)=C(Cl)Cl`: the compound was called inactive. For the compound `C1CCC(NC2CCCCC2)CC1`, the compound was classed as inactive. The same measure, in the same setting: to `C[C@]12CC[C@H](O)CC1=CC[C@@H]1[C@@H]2CC[C@]2(C)C(=O)CC[C@@H]12` belongs “inactive”. For `c1cc[c]([Hg][c]2ccccc2)cc1`, the concentration at half-maximal activity (AC50) is 24.7 µM (active).

`CCCCCCCCC(=O)NCc1ccc(O)c(OC)c1`: the compound was called inactive. As to `CC(C)OC(=O)Nc1ccccc1`, the AC50 is 2.64 µM (active). As for `CCOP(=S)(OCC)SCCS(=O)(=O)CC`, the call was inactive.

A further assay in a line: Tanguay_ZF_120hpf_ActivityScore_legacy: (Legacy) Oregon State University Tanguay Lab 120 Hour Post-fertilization zebrafish Assay Score for Activity (AID 2283742; active = hit-call score of the fitted dose curve at least 0.9, where 1 is the maximum;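 for AC50: dechorionated Tropical 5D wild-type zebrafish embryos held singly per well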). The method in brief: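 Dechorionated 5D embryos, one per well, static exposure 6–120 hpf, 28C, sealed and dark; final DMSO 0.64% (vol/vol). Brightfield binary scoring of mortality plus 18 endpoints; gain-of-signal fit versus DMSO baseline.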
For `Cn1sc(Cl)cc1=O`, the AC50 was 39.8 µM (active). Turning to `C[C@]12CCC(=O)C[C@@H]1CC[C@@H]1[C@@H]2CC[C@]2(C)[C@@H](O)CC[C@@H]12`, the compound was called inactive. On the same count and under the same terms, to `C=CC(=O)OCCCCCC(C)C` belongs “inactive”.

Consider `CC(C)(OO)c1ccccc1`, for which the compound was classed as inactive. For `CCC(=O)C(CC(C)N(C)C)(c1ccccc1)c1ccccc1` (stereo unspecified), the outcome was inactive. `C[C@@H]1C[C@@H]([C@H](O)CC2CC(=O)NC(=O)C2)C(=O)[C@@H](C)C1`: the AC50 is 17.9 µM (active). Turning to `COc1cc(-c2ccc(N)c(OC)c2)ccc1N`, the AC50 is 3.57 µM (active) and the outcome was inactive. Consider `O=C1C2(Cl)C3(Cl)C4(Cl)C(Cl)(Cl)C5(Cl)C3(Cl)C1(Cl)C5(Cl)C24Cl` (stereo unspecified), for which the AC50 is 71 µM (active). Take `O=c1[nH]c(=O)[nH]c(=O)[nH]1`: the compound was classed as inactive.

For the compound `CCN1CCC2(CC1)COc1cc3c(cc12)N(C(=O)c1ccc(-c2ccc(-c4nnc(C)o4)cc2C)cc1)CC3`, the result was inactive.

In the case of `O=C(O)C(F)(F)C(F)(F)C(F)(F)C(F)(F)C(F)(F)C(F)(F)F`, the call was inactive. Consider `CN(C)N=O`, for which the result was inactive. Take `O=[N+]([O-])c1ccc(O)c([N+](=O)[O-])c1`: the AC50 is 29.6 µM (active). `ClCC(Cl)CCl`: the result was inactive.
